# Laboratory results: the supplement of paper PMC12282887
# ± gives the standard deviation of the averaged measurements.
# Tests used:
# Test in all cases: promoter activity interaction Z-score (Lux/OD deviation from empty-vector control); higher = stronger promoter induction by the compound
# [1] = tested on: E. coli BW25113 acrABp lux reporter
# How it was run: (§1)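 Four 1:2 dilutions of each compound were tested in biological duplicates on E. coli BW25113 carrying low-copy luxCDABE promoter reporters, either wild type or deleted for one of three genes. Cultures of 40 µl LB Lennox in 384-well plates were kept at 37°C and read for OD600 and luminescence every 30 min for 12 h. Integration windows were 0–8 h for wild type and 1–9 h for deletion strains, and wells under 10% of the median growth value were discarded. The score is a Z-transformed residual of growth-normalised luminescence relative to a control fit.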
# [2] = tested on: E. coli BW25113 marRABp lux reporter
# How it was run: as §1
# [3] = tested on: E. coli BW25113 micFp lux reporter
# How it was run: as §1
# [4] = tested on: E. coli BW25113 ompFp lux reporter
# How it was run: as §1
# [5] = tested on: E. coli BW25113 robp lux reporter
# How it was run: as §1
# [6] = tested on: E. coli BW25113 soxSp lux reporter
# How it was run: as §1
# [7] = tested on: E. coli BW25113 tolCp lux reporter
# How it was run: as §1
# [8] = 17.3 µg/ml, genetic background: wild type
# [9] = 17.3 µg/ml, genetic background: ΔmarA
# [10] = 17.3 µg/ml, genetic background: Δrob
# [11] = 17.3 µg/ml, genetic background: ΔsoxS
# [12] = 34.5 µg/ml, genetic background: wild type
# [13] = 34.5 µg/ml, genetic background: ΔmarA
# [14] = 34.5 µg/ml, genetic background: Δrob
# [15] = 34.5 µg/ml, genetic background: ΔsoxS
# [16] = 69.1 µg/ml, genetic background: wild type
# [17] = 69.1 µg/ml, genetic background: ΔmarA
# [18] = 69.1 µg/ml, genetic background: Δrob
# [19] = 69.1 µg/ml, genetic background: ΔsoxS
# [20] = 138.1 µg/ml, genetic background: wild type
# [21] = 138.1 µg/ml, genetic background: ΔmarA
# [22] = 138.1 µg/ml, genetic background: Δrob
# [23] = 138.1 µg/ml, genetic background: ΔsoxS
structure (smiles),measurement,setting,value
O=C(O)c1ccccc1O [Salicylate],promoter activity interaction Z-score,[1]; [8],-0.103 ± 0.014
same,promoter activity interaction Z-score,[1]; [9],-0.589 ± 0.63
same,promoter activity interaction Z-score,[1]; [10],-0.226 ± 0.24
same,promoter activity interaction Z-score,[1]; [11],-0.152 ± 0.11
same,promoter activity interaction Z-score,[1]; [12],-0.242 ± 0.057
same,promoter activity interaction Z-score,[1]; [13],-0.128 ± 0.11
same,promoter activity interaction Z-score,[1]; [14],-0.178 ± 0.057
same,promoter activity interaction Z-score,[1]; [15],-0.392 ± 0.55
same,promoter activity interaction Z-score,[1]; [16],-0.168 ± 0.043
same,promoter activity interaction Z-score,[1]; [17],-0.559 ± 0.22
same,promoter activity interaction Z-score,[1]; [18],-0.327 ± 0.03
same,promoter activity interaction Z-score,[1]; [19],-0.194 ± 0.22
same,promoter activity interaction Z-score,[1]; [20],1.16 ± 0.76
same,promoter activity interaction Z-score,[1]; [21],0.299 ± 0.12
same,promoter activity interaction Z-score,[1]; [22],0.954 ± 0.4
same,promoter activity interaction Z-score,[1]; [23],1.34 ± 0.39
same,promoter activity interaction Z-score,[2]; [8],0.135 ± 0.01
same,promoter activity interaction Z-score,[2]; [9],0.0581 ± 0.22
same,promoter activity interaction Z-score,[2]; [10],0.184 ± 0.16
same,promoter activity interaction Z-score,[2]; [11],-0.0106 ± 0.075
same,promoter activity interaction Z-score,[2]; [12],0.214 ± 0.13
same,promoter activity interaction Z-score,[2]; [13],0.401 ± 0.26
same,promoter activity interaction Z-score,[2]; [14],0.526 ± 0.052
same,promoter activity interaction Z-score,[2]; [15],0.404 ± 0.12
same,promoter activity interaction Z-score,[2]; [16],0.771 ± 0.2
same,promoter activity interaction Z-score,[2]; [17],0.666 ± 0.1
same,promoter activity interaction Z-score,[2]; [18],0.852 ± 0.25
same,promoter activity interaction Z-score,[2]; [19],0.352 ± 0.1
same,promoter activity interaction Z-score,[2]; [20],7.4 ± 0.11
same,promoter activity interaction Z-score,[2]; [21],8.571 ± 0.071
same,promoter activity interaction Z-score,[2]; [22],6.24 ± 1.4
same,promoter activity interaction Z-score,[2]; [23],6.09 ± 1.6
same,promoter activity interaction Z-score,[3]; [8],0.432 ± 0.15
same,promoter activity interaction Z-score,[3]; [9],-0.066 ± 0.12
same,promoter activity interaction Z-score,[3]; [10],0.521 ± 0.42
same,promoter activity interaction Z-score,[3]; [11],0.0126 ± 0.12
same,promoter activity interaction Z-score,[3]; [12],0.534 ± 0.39
same,promoter activity interaction Z-score,[3]; [13],-0.0684 ± 0.18
same,promoter activity interaction Z-score,[3]; [14],0.624 ± 0.05
same,promoter activity interaction Z-score,[3]; [15],0.176 ± 0.22
same,promoter activity interaction Z-score,[3]; [16],0.858 ± 0.46
same,promoter activity interaction Z-score,[3]; [17],0.0541 ± 0.076
same,promoter activity interaction Z-score,[3]; [18],1.4 ± 0.11
same,promoter activity interaction Z-score,[3]; [19],0.648 ± 0.042
same,promoter activity interaction Z-score,[3]; [20],3.02 ± 0.49
same,promoter activity interaction Z-score,[3]; [21],0.477 ± 0.32
same,promoter activity interaction Z-score,[3]; [22],4.91 ± 0.15
same,promoter activity interaction Z-score,[3]; [23],3.15 ± 0.65
same,promoter activity interaction Z-score,[4]; [8],-0.258 ± 0.037
same,promoter activity interaction Z-score,[4]; [9],-0.336 ± 0.23
same,promoter activity interaction Z-score,[4]; [10],-0.349 ± 0.016
same,promoter activity interaction Z-score,[4]; [11],-0.27 ± 0.18
same,promoter activity interaction Z-score,[4]; [12],-0.259 ± 0.41
same,promoter activity interaction Z-score,[4]; [13],-0.439 ± 0.33
same,promoter activity interaction Z-score,[4]; [14],-0.523 ± 0.35
same,promoter activity interaction Z-score,[4]; [15],0.344 ± 0.3
same,promoter activity interaction Z-score,[4]; [16],-0.272 ± 0.29
same,promoter activity interaction Z-score,[4]; [17],-0.133 ± 0.11
same,promoter activity interaction Z-score,[4]; [18],0.0991 ± 0.22
same,promoter activity interaction Z-score,[4]; [19],0.35 ± 0.33
same,promoter activity interaction Z-score,[4]; [20],0.5 ± 0.64
same,promoter activity interaction Z-score,[4]; [21],-0.462 ± 0.05
same,promoter activity interaction Z-score,[4]; [22],0.991 ± 0.12
same,promoter activity interaction Z-score,[4]; [23],0.357 ± 1.6
same,promoter activity interaction Z-score,[5]; [8],0.135 ± 0.21
same,promoter activity interaction Z-score,[5]; [9],-0.248 ± 0.33
same,promoter activity interaction Z-score,[5]; [10],-0.0314 ± 0.15
same,promoter activity interaction Z-score,[5]; [11],-0.476 ± 0.16
same,promoter activity interaction Z-score,[5]; [12],-0.293 ± 0.019
same,promoter activity interaction Z-score,[5]; [13],0.052 ± 0.1
same,promoter activity interaction Z-score,[5]; [14],-0.218 ± 0.033
same,promoter activity interaction Z-score,[5]; [15],0.365 ± 0.091
same,promoter activity interaction Z-score,[5]; [16],-0.0138 ± 0.24
same,promoter activity interaction Z-score,[5]; [17],-0.259 ± 0.74
same,promoter activity interaction Z-score,[5]; [18],0.387 ± 0.029
same,promoter activity interaction Z-score,[5]; [19],-0.512 ± 0.077
same,promoter activity interaction Z-score,[5]; [20],-0.0563 ± 0.13
same,promoter activity interaction Z-score,[5]; [21],-0.611 ± 0.22
same,promoter activity interaction Z-score,[5]; [22],0.693 ± 0.087
same,promoter activity interaction Z-score,[5]; [23],-0.616 ± 0.21
same,promoter activity interaction Z-score,[6]; [8],0.0635 ± 0.14
same,promoter activity interaction Z-score,[6]; [9],-0.172 ± 0.0058
same,promoter activity interaction Z-score,[6]; [10],-0.0541 ± 0.36
same,promoter activity interaction Z-score,[6]; [11],-0.237 ± 0.017
same,promoter activity interaction Z-score,[6]; [12],-0.0796 ± 0.076
same,promoter activity interaction Z-score,[6]; [13],-0.219 ± 0.049
same,promoter activity interaction Z-score,[6]; [14],-0.0336 ± 0.1
same,promoter activity interaction Z-score,[6]; [15],-0.0124 ± 0.14
same,promoter activity interaction Z-score,[6]; [16],-0.0424 ± 0.045
same,promoter activity interaction Z-score,[6]; [17],-0.126 ± 0.076
same,promoter activity interaction Z-score,[6]; [18],0.239 ± 0.18
same,promoter activity interaction Z-score,[6]; [19],0.207 ± 0.22
same,promoter activity interaction Z-score,[6]; [20],0.0689 ± 0.0036
same,promoter activity interaction Z-score,[6]; [21],0.491 ± 0.041
same,promoter activity interaction Z-score,[6]; [22],0.434 ± 0.012
same,promoter activity interaction Z-score,[6]; [23],0.177 ± 0.4
same,promoter activity interaction Z-score,[7]; [8],-0.0562 ± 0.66
same,promoter activity interaction Z-score,[7]; [9],-0.946 ± 0.55
same,promoter activity interaction Z-score,[7]; [10],0.0451 ± 0.3
same,promoter activity interaction Z-score,[7]; [11],0.372 ± 0.27
same,promoter activity interaction Z-score,[7]; [12],-0.65 ± 0.46
same,promoter activity interaction Z-score,[7]; [13],-0.0216 ± 0.48
same,promoter activity interaction Z-score,[7]; [14],-0.226 ± 0.041
same,promoter activity interaction Z-score,[7]; [15],0.227 ± 0.47
same,promoter activity interaction Z-score,[7]; [16],-0.276 ± 0.26
same,promoter activity interaction Z-score,[7]; [17],-0.251 ± 0.18
same,promoter activity interaction Z-score,[7]; [18],0.839 ± 0.021
same,promoter activity interaction Z-score,[7]; [19],0.668 ± 1.5
same,promoter activity interaction Z-score,[7]; [20],2.05 ± 1
same,promoter activity interaction Z-score,[7]; [21],-0.89 ± 0.018
same,promoter activity interaction Z-score,[7]; [22],1.38 ± 2
same,promoter activity interaction Z-score,[7]; [23],0.806 ± 0.32
